Source: PubChem
Hits are enriched below; roughly 21% of the tested compounds scored in any of these assays.
Gal4-VP16 FLuc – inhibits Gal4-VP16 luciferase reporter, ROR gamma counter-screen. Drosophila S2 Gal4-VP16 UAS-luciferase, luminescence, 20 h. Potency, µM (titrated, usually from 53.6 µM), without a hit: at the highest dose activity, negative = inhibition, usual class: inhibitors. 310,000 compounds, 3.5% hits. AID 2546;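 note: Gal4-VP16 expression switched on by copper sulfate through the metallothionein promoter; potency is the fitted concentration of half-maximal effect; nearly all actives have a fitted effect of over 50% in size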
IL-1B inflam inh – blocks inflammasome-driven IL-1 beta release; THP-1 LPS/ATP IL-1B secretion, AlphaLISA, 16 h; hits give low values; 360,000 compounds, 4.7% hits; activity change, % at 57.5 µM; in the data active = activity change below about -50%; inconclusive = mostly about -30% to -49%
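THP-1 cells pretreated 1 hr with compounds (up to 57.5 uM final), then stimulated with LPS (250 ng/mL final) plus ATP (1.25 mM final); secreted IL-1B measured by AlphaLISA after 16 hr, decreased signal indicating inhibition.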
RORg inh – inhibitors of mouse ROR gamma transcriptional activity; Potency, µM (titrated, usually from 53.6 µM), inactives show top-dose activity change, negative = inhibition, most hits filed as inhibitors; 310,000 compounds, 5.4% hits; P51450; Drosophila S2 Gal4-RORgamma UAS-luciferase reporter, 20 h; note: potency is the fitted concentration of half-maximal effect; nearly all actives have a fitted effect of over 60% in size
Target sequence (P51450 whole entry, looked up, the tested form may be a part): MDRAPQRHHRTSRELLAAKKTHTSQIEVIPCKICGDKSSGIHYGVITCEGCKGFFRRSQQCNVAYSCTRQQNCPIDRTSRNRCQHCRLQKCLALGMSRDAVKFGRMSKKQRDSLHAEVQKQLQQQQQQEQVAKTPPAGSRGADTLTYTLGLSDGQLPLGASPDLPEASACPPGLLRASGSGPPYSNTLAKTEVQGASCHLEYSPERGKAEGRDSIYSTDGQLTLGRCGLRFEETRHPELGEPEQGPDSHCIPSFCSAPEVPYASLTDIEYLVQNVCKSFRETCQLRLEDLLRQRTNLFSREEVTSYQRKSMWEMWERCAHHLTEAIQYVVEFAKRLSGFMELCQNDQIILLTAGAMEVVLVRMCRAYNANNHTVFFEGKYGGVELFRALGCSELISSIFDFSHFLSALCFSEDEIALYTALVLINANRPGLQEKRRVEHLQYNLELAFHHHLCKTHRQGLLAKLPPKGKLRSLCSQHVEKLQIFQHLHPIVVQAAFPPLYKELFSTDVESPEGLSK
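Drosophila S2 cells stably expressing Gal4-DBD/mouse RORγ fusion under metallothionein promoter plus UAS-luciferase; compound 1 h, then 700 uM CuSO4 induction for 20 h at ambient temperature; inhibition read as reduced luminescence.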
ELG1 DNA repair – ELG1-dependent DNA repair inhibition. Potency, µM (highest dose often 46.1 µM), inactives show at the highest dose activity change, negative = inhibition, actives largely listed as inhibitors. HEK293T ELG1-luciferase reporter, luminescence, 16 h; DNA damage induced by 5-fluorouridine. AID 504467. 330,000 compounds, 2.3% hits; note: potency is the fitted concentration of half-maximal effect; nearly all actives have a fitted effect of over 55% in size
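In this reporter screen, reduction of luminescence relative to DMSO vehicle indicated activity. Compounds and 5-fluorouridine were added together to 2,000 cells per well, incubated for 16 hr at 37 °C, then developed with ONE-Glo.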
DT40 TDP1 no CPT – qHTS for Inhibitors of human tyrosyl-DNA phosphodiesterase 1 (TDP1): qHTS in cells in absence of CPT; DT40 Tdp1-/- hTDP1 cells, no CPT, ATP luminescence, 48 h; Potency, µM (highest dose often 46.2 µM), without a hit: at the highest dose activity change, negative = growth inhibition, actives largely listed as inhibitors; 420,000 compounds, 15% hits; AID 686978, 2013; note: potency is the fitted concentration of half-maximal effect; nearly all actives have a fitted effect of over 55% in size
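DT40 Tdp1-/-;hTDP1 cells, no CPT (DMSO vehicle only), 400 cells/well; compounds pin-transferred; ≥48 hr, 37 °C; CellTiter-Glo 30 min RT dark, luminescence read.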
TDP1 cell CPT – DT40-hTDP1 cell growth loss with CPT; Potency, µM (doses to about 46.2 µM), inactives show top-dose activity change, negative = growth inhibition, hits mostly inhibitors; 420,000 compounds, 12% hits; chicken DT40 Tdp1-/-;hTDP1 cells + 20 nM CPT, ATP luminescence, 48 h; AID 686979; note: potency is the fitted concentration of half-maximal effect; nearly all actives have a fitted effect of over 55% in size
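Chicken DT40 Tdp1-/- cells stably complemented with human TDP1 were seeded at 400 cells/well in medium containing 20 nM camptothecin, exposed to pin-transferred compounds, and grown at 37 °C for at least 48 hr. Viability was read as ATP luminescence.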
Starred values were filed as active, the others as inactive; ? = inconclusive; / = no result shown. Unless noted, calls come from the whole dose curve; as a rule, active = well fitted curve in the direction sought with a large enough effect; inconclusive = small, poorly fitted or top-dose-only effect, or another doubt; inactive = no such curve, though single readings can be large; an effect the other way counts as inactive or inconclusive. % is set by controls: 0 for no effect and ±100 for the full control effect.

SMILES	Gal4-VP16 FLuc	IL-1B inflam inh	RORg inh	ELG1 DNA repair	DT40 TDP1 no CPT	TDP1 cell CPT
O=C(NCc1ccccc1)C1C(c2ccc3c(c2)OCO3)=Nc2ccccc2N1C(=O)c1cccc2ccccc12 (stereo not drawn)	/	-2	/	/	?	-9%
O=C(NCC1OCCc2ccccc21)c1cc(COc2c(F)cccc2F)on1 (stereo not drawn)	4%	-7	39%	10%	16µM*	-9%
CC1CCC(NC(=O)CC(C)(C)Cc2nc3ccccc3c(=O)[nH]2)CC1 (stereo not drawn)	-4%	-56*	?	?	23µM*	16µM*
CCc1cccc(N(C(=O)c2csnn2)C(C(=O)NC(C)(C)C)c2ccccn2)c1 (stereo not drawn)	10%	-56*	5%	3%	5%	-3%
CN(C)c1ncnc2c1NC1=C(S2)C(=NCCCC(=O)O)CC(C)(C)C1	-1%	-10	-33%	-5%	?	21µM*
Cc1c(Cl)cc(-n2cnnn2)cc1[N+](=O)[O-]	0%	35	?	-1%	-29%	-29%
Cc1ccc(NC(=O)c2ccc(=O)n(CC(=O)Nc3cc(C)cc(C)c3)n2)cc1	/	/	/	/	-25%	3%
COc1ccc(NC(=O)C2(C)Cc3c(-c4ccc(C(N)=O)cc4)ccnc3O2)cn1 (stereo not drawn)	/	-21	/	/	?	?
Cc1nc2ccc(C(=O)N(C)Cc3ccccc3)cn2c1N(C)C(=O)CCc1ccccc1	/	-3	/	/	-11%	?
COc1ccc2nc(N3C(=O)/C(=C/c4ccc(Cl)cc4)NC3=S)sc2c1	0%	22	?	14%	21µM*	?
O=C(CCCN1C(=O)/C(=C/c2ccccc2)SC1=S)N1CCOCC1	?	-96*	-38%	?	?	?
COc1ccc(Cl)cc1-n1nnc(-c2nsc(NC(=O)c3ccccc3Cl)n2)c1C	/	/	/	/	-12%	-10%
CC(C)C(C)(C#N)NC(=O)CSc1nc2scc(-c3ccco3)c2c(=O)n1-c1ccccc1 (stereo not drawn)	6%	-27	12%	?	?	-18%
CCOc1ccc(OCc2cccc(C(=O)N3CCCC3)c2)cc1	0%	?	?	?	-28%	-20%
O=C(Nc1ccncc1)C1CCN(S(=O)(=O)c2ccccc2)CC1	/	30	/	?	?	?
COc1cccc(/C=c2\s/c(=C\C(=O)C(C)(C)C)[nH]c2=O)c1	?	12	10µM*	?	?	?
CC1=C(C(=O)N2CCOCC2)CC(CC(=O)NCCCCc2ccccc2)C(=O)N1Cc1ccc(C(C)(C)C)cc1 (stereo not drawn)	/	-2	/	/	16µM*	23µM*
CC(C)(C)C(=O)N1NC(=Nc2ccccc2)SC1(C)C	-2%	/	-3%	-7%	21µM*	-28%
O=C(Nc1ccccn1)c1ccc(S(=O)(=O)N2CCCCCC2)cc1	/	4	/	?	-2%	5%
Cc1cccc(NC(=O)CCCCCn2c(=O)[nH]c3ccsc3c2=O)c1	/	/	/	/	?	2%
CC(NC(=O)CN(c1cccc(C(F)(F)F)c1)S(=O)(=O)c1ccc(Cl)c([N+](=O)[O-])c1)c1ccccc1 (stereo not drawn)	?	-91*	?	?	9.2µM*	4.6µM*
CC[C@@H]1Cc2[nH]c(=O)[nH]c(=O)c2[C@H](c2ccc(Cl)cc2)O1	/	47	/	/	-13%	11%
COc1cc(CNn2c(C)n[nH]c2=S)cc(Cl)c1OCc1ccc(F)cc1	?	5	?	?	-38%	-13%
O=C(c1ccco1)N1CCCC(N2CCN(c3cccc(C(F)(F)F)c3)CC2)C1 (stereo not drawn)	17%	?	34%	17%	21µM*	16µM*
CC12CN(C(=O)c3cccc([N+](=O)[O-])c3)C3(C#N)CC1CCC23C (stereo not drawn)	-3%	-1	-8%	3%	-6%	-2%
SMILES	Gal4-VP16 FLuc	IL-1B inflam inh	RORg inh	ELG1 DNA repair	DT40 TDP1 no CPT	TDP1 cell CPT
O=C(NC1CCCCC1)C(c1cccs1)N(Cc1cccs1)C(=O)c1cccs1 (stereo not drawn)	-3%	-66*	0%	-30%	16µM*	18µM*
CC[C@H]1OC(=O)[C@H](C)[C@@H](O[C@H]2C[C@@](C)(OC)[C@@H](O)[C@H](C)O2)[C@H](C)[C@@H](O[C@@H]2O[C@H](C)C[C@H](N(C)C)[C@H]2O)[C@](C)(O)C[C@@H](C)[C@@H]2N[C@@H](COCCOC)O[C@@H]([C@H]2C)[C@]1(C)O	/	/	/	/	-9%	-5%
Cc1ccc(NC(=O)CN(C)S(=O)(=O)c2cccc3cccnc23)cc1F	0%	-7	2%	?	?	?
CN(C)c1nccc(Nc2ccccc2)c1C#N	-6%	-10	-35%	11%	21µM*	?
COC(=O)CC1C(=O)NCCN1C(=S)NC(=O)c1sc2ccccc2c1Cl (stereo not drawn)	7.1µM*	15	0.63µM*	7%	7%	-7%
O=C(NCC1CCCCC1)c1cc(-c2cc(F)ccc2OCC2CCCO2)n[nH]1 (stereo not drawn)	/	-56*	/	/	?	18µM*
CCn1c2c(c(=N)c3c1CCC3)CCCC2	-6%	40	15%	?	9.2µM*	?
COc1ccccc1C1(CC(=O)Nc2nccs2)CCOC(C(C)C)C1 (stereo not drawn)	-8%	39	11µM*	?	4.6µM*	5.2µM*
Cc1[nH]cnc1C(=O)N/N=C/c1ccc([N+](=O)[O-])s1	?	17	-30%	?	10µM*	12µM*
c1ccc(-c2ccc(OCCN3CCCC3)cc2)cc1	-6%	/	1%	/	/	/
O=C(NCc1cccs1)c1ccc2c(c1)sc1nc(-c3ccc(F)cc3)cn12	/	/	/	/	?	-20%
Cc1cccc(OCCSc2nc3ccccc3n2CC(=O)N2CCOCC2)c1C	/	/	/	/	?	-22%
CCOC(=O)c1cnc2cc(-c3ccc(C(C)(C)C)cc3)nn2c1N	10%	22	-10%	?	?	?
COc1ccc(/C=C2\SC(=S)N(CCCC(=O)Nc3cccc(C(=O)O)c3)C2=O)cc1OC	-5%	12	10%	?	11%	-16%
COc1ccc(C(=O)COC(=O)CNC(=O)c2cc(OC)cc(OC)c2)cc1	-4%	7	10%	7%	-22%	-4%
